Source: PubChem BioAssay (EPA / NIEHS)
Calls of active or inactive are those of the source. Rule for the calls: active = hit-call score of the fitted dose curve at least 0.9, where 1 is the maximum; inactive = score below 0.9.

Experiments:
[1] = ATG_ISRE_CIS: Attagene CIS-FACTORIAL HepG2 Assay for human Interferon Regulatory Factor 1 (IRF1) binding to an Interferon-Stimulated Response Element (ISRE) (AID 2282948); conditions: HepG2 ISRE cis-reporter (Attagene), mRNA transcription readout; actives raise or lower the signal
In short: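 Endogenous transcription factor activity read as reporter transcript abundance via RT-PCR and capillary electrophoresis. HepG2 cells transiently transfected, 24 h chemical exposure. Gain or loss fitted against DMSO baseline.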

[2] = ATG_M_32_CIS: Attagene CIS-FACTORIAL HepG2 Assay for M32 Transcription Factor (Internal Marker) (AID 2282949); conditions: HepG2 Attagene cis-factorial M32 reporter, mRNA; actives raise or lower the signal;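 note: background control marker of the multiplexed CIS panel rather than a real target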
In short: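 Using DMSO as baseline, bidirectional curve fits were applied to reporter mRNA signals. These came from transiently transfected HepG2 cells exposed for 24 h, with RNA analysed by RT-PCR, FAM primer extension, HpaI digestion and CE.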

[3] = ATG_M_06_CIS: Attagene CIS-FACTORIAL HepG2 Assay for M06 Transcription Factor (Internal Marker) (AID 2282950); conditions: HepG2 Attagene CIS-FACTORIAL M06 internal marker reporter; actives raise or lower the signal
In short: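 Steps: transfect HepG2 with multiplexed cis-element reporter constructs; dose chemical 24 h; extract RNA with DNase treatment; reverse-transcribe, PCR-amplify, 6-FAM label, HpaI digest; separate fragments by capillary electrophoresis. Activity fitted both directions versus DMSO.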

[4] = molecular target: Hypoxia-inducible factor 1-alpha (Homo sapiens) (UniProt Q16665); test: ATG_HIF1a_CIS: Attagene CIS-FACTORIAL HepG2 Assay for human Hypoxia Inducible Factor 1 (HIF1A) (AID 2282951); conditions: HepG2 Attagene cis-factorial HIF1a reporter transcription; actives raise or lower the signal
Chain of Hypoxia-inducible factor 1-alpha (Homo sapiens) (Q16665 whole entry, looked up): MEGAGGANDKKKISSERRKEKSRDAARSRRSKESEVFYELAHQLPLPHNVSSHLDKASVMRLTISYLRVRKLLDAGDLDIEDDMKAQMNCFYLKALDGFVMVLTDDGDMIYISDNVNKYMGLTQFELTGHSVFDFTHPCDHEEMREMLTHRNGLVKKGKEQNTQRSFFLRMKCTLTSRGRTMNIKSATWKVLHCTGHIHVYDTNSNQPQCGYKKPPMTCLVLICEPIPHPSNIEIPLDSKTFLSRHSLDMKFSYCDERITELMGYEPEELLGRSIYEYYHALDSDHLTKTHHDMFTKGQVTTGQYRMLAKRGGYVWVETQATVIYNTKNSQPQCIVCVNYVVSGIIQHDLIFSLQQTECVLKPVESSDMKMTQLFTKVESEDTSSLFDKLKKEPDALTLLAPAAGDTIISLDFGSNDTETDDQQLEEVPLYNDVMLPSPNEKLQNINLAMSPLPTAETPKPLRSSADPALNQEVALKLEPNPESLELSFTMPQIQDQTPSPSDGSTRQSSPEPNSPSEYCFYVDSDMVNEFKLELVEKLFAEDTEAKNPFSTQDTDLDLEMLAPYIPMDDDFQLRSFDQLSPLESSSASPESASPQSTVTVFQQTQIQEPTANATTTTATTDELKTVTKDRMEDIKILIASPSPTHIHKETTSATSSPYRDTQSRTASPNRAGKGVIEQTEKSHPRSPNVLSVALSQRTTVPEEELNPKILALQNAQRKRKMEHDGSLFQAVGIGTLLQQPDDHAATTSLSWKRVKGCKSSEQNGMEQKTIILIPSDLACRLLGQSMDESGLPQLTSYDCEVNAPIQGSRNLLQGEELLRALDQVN
In short: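 Dosed 24 h, transfected HepG2 cells yielded total RNA whose reporter transcripts were RT-PCR-amplified and sized by capillary electrophoresis using fluorescent labelling; DMSO defined baseline, with gain and loss of signal both fitted.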

[5] = molecular target: Hepatocyte nuclear factor 6 (Homo sapiens) (UniProt Q9UBC0); test: ATG_HNF6_CIS: Attagene CIS-FACTORIAL HepG2 Assay for human Hepatocyte Nuclear Factor 6 (HNF6) (AID 2282952); conditions: HepG2 Attagene cis-factorial HNF6 reporter transcription; actives raise or lower the signal
Chain of Hepatocyte nuclear factor 6 (Homo sapiens) (Q9UBC0 whole entry, looked up): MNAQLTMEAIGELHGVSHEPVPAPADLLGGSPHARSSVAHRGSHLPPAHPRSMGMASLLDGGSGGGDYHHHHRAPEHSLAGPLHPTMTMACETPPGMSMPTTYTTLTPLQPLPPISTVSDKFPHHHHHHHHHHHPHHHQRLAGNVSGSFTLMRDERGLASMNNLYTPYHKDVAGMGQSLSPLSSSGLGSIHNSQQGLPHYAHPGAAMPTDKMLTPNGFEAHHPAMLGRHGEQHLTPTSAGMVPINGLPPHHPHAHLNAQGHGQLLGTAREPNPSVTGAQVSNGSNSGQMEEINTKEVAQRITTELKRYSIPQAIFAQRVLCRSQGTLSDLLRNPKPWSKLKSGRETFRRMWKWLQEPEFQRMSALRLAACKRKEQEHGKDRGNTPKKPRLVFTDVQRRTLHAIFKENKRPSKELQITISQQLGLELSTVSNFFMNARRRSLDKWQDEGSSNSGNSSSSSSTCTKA
In short: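 Activity values derive from bidirectional fitting against DMSO of reporter mRNA levels, measured by capillary electrophoresis of labelled RT-PCR products from HepG2 cells exposed 24 h.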

[6] = molecular target: Heat shock factor protein 1 (Homo sapiens) (UniProt Q00613); test: ATG_HSE_CIS: Attagene CIS-FACTORIAL HepG2 Assay for human Heat Shock Transcription Factor 1 (HSE) (AID 2282953); conditions: HepG2 HSE cis-reporter, Attagene RNA transcription; actives raise or lower the signal
Chain of Heat shock factor protein 1 (Homo sapiens) (Q00613 whole entry, looked up, the tested form may be a part): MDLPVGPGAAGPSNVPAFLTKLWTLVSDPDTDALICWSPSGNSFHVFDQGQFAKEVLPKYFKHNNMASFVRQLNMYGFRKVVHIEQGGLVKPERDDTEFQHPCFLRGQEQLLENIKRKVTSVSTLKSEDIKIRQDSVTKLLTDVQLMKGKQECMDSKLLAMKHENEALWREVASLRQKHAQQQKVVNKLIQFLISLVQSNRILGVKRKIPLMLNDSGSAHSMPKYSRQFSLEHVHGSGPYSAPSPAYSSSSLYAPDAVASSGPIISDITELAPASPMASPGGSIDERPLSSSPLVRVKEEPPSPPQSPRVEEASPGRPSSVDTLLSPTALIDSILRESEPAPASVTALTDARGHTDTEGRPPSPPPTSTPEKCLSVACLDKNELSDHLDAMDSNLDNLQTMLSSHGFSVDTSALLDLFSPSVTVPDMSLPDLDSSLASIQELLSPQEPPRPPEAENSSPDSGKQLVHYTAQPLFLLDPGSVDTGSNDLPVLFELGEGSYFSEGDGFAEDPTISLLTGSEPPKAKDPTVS
In short: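 Cells were transfected with cis-element-driven reporter constructs, dosed for 24 h, then total RNA was reverse-transcribed and reporter cDNA amplified, FAM-labelled and digested with HpaI. Fragments were resolved by capillary electrophoresis; gain or loss was fitted against DMSO.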

[7] = ATG_MRE_CIS: Attagene CIS-FACTORIAL HepG2 Assay for human Metal Responsive Element (MRE) (AID 2282954); conditions: HepG2 MRE cis-reporter transcription, Attagene multiplex; actives raise or lower the signal
In short: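 RT-PCR/capillary electrophoresis readout of reporter mRNA, 24 h post-dosing, in HepG2 cells transfected with multiplexed cis-regulated reporter constructs. Gain or loss of signal fitted bidirectionally against DMSO baseline.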

[8] = ATG_PBREM_CIS: Attagene CIS-FACTORIAL HepG2 Assay for human Phenobarbital-responsive Enhancer Module (PBREM) (AID 2282955); conditions: HepG2 PBREM cis-reporter, Attagene multiplexed transcription; actives raise or lower the signal
In short: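 Transfected liver-derived HepG2 cells exposed 24 h; PBREM reporter transcript quantified via RT-PCR and capillary electrophoresis, with activity in either direction referenced to DMSO.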

[9] = molecular target: Paired box protein Pax-6 (Homo sapiens) (UniProt P26367); test: ATG_Pax6_CIS: Attagene CIS-FACTORIAL HepG2 Assay for human Paired Box 6 (PAX6) (AID 2282956); conditions: HepG2 CIS-FACTORIAL PAX6 reporter transcription, RNA readout; actives raise or lower the signal
Chain of Paired box protein Pax-6 (Homo sapiens) (P26367 whole entry, looked up): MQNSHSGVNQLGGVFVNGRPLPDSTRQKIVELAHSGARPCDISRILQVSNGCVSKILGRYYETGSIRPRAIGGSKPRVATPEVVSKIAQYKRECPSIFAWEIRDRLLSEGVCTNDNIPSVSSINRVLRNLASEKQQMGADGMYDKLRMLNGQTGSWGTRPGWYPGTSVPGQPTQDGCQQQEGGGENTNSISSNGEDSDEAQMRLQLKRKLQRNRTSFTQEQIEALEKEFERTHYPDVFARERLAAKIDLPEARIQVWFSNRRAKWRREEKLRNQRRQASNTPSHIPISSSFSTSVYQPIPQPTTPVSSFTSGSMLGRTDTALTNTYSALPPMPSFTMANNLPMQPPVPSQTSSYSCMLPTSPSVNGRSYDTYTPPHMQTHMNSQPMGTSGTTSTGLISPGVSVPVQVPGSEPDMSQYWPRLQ
In short: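 Read-out is reporter transcript level, measured by RT-PCR with fluorescent primer extension and capillary electrophoresis after 24 h dosing of transfected HepG2 cells. Activity in either direction fitted relative to DMSO control.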

[10] = ATG_PXRE_CIS: Attagene CIS-FACTORIAL HepG2 Assay for human Pregnane X Receptor Element (PXRE) (AID 2282957); conditions: HepG2 Attagene CIS-FACTORIAL PXRE reporter, mRNA; actives raise or lower the signal
In short: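 Fluorescent capillary electrophoresis of amplified reporter cDNA gave the signal, collected 24 h after dosing HepG2 cells that held transfected cis-element reporter constructs.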

[11] = ATG_PPRE_CIS: Attagene CIS-FACTORIAL HepG2 Assay for human Peroxisome Proliferator-activated Response Element (PPRE) (AID 2282958); conditions: HepG2 PPRE cis-element reporter, Attagene transcription factor profiling; actives raise or lower the signal
In short: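 Measured endpoint: PPRE-controlled reporter mRNA, detected by RT-PCR and capillary electrophoresis fluorescence, from transiently transfected HepG2 cells 24 h after dosing. Curves fitted in both directions using DMSO baseline.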

[12] = ATG_RORE_CIS: Attagene CIS-FACTORIAL HepG2 Assay for human RAR-related Orphan Receptor Element (RORE) (AID 2282959); conditions: HepG2 Attagene cis-factorial RORE reporter, mRNA; actives raise or lower the signal
In short: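 Transiently transfected HepG2 reporter cells were treated 24 h. Reporter transcripts were detected by RT-PCR and capillary electrophoresis, with bidirectional fitting against DMSO.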

[13] = ATG_Sox_CIS: Attagene CIS-FACTORIAL HepG2 Assay for human SRY-box transcription factor (SOX) (AID 2282960); conditions: HepG2 Attagene cis-factorial SOX reporter, mRNA; actives raise or lower the signal
In short: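 Gain- or loss-of-signal endpoint, fitted bidirectionally with DMSO as negative control. Based on reporter mRNA from transfected HepG2 cells harvested 24 h post-treatment and quantified via RT-PCR and capillary electrophoresis.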

[14] = molecular target: Transcription factor Sp1 (Homo sapiens) (UniProt P08047); test: ATG_Sp1_CIS: Attagene CIS-FACTORIAL HepG2 Assay for human Specificity Protein 1 (Sp1) (AID 2282961); conditions: HepG2 Sp1 cis-reporter transcription, actives raise or lower the signal
Chain of Transcription factor Sp1 (Homo sapiens) (P08047 whole entry, looked up, the tested form may be a part): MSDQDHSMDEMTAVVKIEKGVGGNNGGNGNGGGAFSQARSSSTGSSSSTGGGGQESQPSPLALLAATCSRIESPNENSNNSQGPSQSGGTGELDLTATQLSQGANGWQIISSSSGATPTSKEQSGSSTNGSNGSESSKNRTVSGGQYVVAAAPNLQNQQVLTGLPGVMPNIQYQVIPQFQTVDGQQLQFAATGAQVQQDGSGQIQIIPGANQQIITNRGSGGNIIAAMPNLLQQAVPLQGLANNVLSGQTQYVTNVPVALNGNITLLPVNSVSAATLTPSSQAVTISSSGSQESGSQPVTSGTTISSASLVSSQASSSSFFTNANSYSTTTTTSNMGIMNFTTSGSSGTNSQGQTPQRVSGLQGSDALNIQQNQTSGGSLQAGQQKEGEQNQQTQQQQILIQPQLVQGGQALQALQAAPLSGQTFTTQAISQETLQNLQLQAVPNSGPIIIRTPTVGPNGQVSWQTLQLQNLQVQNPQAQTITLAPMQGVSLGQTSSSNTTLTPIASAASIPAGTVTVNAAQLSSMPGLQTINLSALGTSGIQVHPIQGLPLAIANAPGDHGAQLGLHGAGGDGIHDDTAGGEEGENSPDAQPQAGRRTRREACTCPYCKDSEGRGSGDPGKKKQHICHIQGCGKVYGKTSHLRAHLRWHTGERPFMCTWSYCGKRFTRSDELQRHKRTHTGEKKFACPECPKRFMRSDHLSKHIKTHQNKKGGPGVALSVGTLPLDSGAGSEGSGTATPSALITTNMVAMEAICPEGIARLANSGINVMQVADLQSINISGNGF
In short: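 Endpoint reflects endogenous Sp1 transcriptional activity, not an exogenous fusion protein: HepG2 cells with transfected cis-regulated reporters, 24 h dosing, RT-PCR/capillary electrophoresis mRNA read-out, DMSO-normalised bidirectional fit.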

[15] = ATG_SREBP_CIS: Attagene CIS-FACTORIAL HepG2 Assay for human Sterol Regulatory Element Binding (SREBP) (AID 2282962); conditions: HepG2 Attagene cis-factorial SREBP reporter, mRNA; actives raise or lower the signal
In short: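 Endogenous SREBP activity read as cis-element-driven reporter transcript in transiently transfected HepG2, 24 h post-dosing; quantified via RT-PCR plus capillary electrophoresis of fluorescent fragments. Gain or loss of signal fitted relative to DMSO baseline.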

[16] = molecular target: Signal transducer and activator of transcription 3 (Homo sapiens) (UniProt P40763); test: ATG_STAT3_CIS: Attagene CIS-FACTORIAL HepG2 Assay for human Signal Transducer and Activator of Transcription 3 (STAT3) (AID 2282963); conditions: HepG2, Attagene cis-factorial STAT3 reporter transcription; actives raise or lower the signal
Chain of Signal transducer and activator of transcription 3 (Homo sapiens) (P40763 whole entry, looked up, the tested form may be a part): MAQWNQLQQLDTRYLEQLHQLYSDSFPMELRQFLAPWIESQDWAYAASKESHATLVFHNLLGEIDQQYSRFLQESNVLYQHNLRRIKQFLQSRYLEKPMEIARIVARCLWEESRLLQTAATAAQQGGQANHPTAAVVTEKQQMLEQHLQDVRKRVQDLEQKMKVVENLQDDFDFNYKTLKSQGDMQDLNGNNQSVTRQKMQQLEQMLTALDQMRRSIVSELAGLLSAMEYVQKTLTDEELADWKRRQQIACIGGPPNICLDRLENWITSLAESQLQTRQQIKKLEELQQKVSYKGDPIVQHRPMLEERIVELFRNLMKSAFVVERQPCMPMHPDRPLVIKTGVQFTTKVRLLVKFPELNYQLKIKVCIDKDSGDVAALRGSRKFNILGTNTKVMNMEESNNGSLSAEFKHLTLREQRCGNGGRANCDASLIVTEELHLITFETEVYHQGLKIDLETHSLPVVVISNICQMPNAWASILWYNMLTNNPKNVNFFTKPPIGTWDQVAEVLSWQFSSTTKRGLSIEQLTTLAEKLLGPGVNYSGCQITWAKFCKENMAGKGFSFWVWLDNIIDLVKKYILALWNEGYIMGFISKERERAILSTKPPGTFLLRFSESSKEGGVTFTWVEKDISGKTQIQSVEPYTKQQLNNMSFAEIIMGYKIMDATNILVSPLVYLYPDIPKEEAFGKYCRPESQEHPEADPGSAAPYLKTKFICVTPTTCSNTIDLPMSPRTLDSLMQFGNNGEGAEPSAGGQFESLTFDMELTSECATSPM
In short: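 Readout: fluorescent reporter mRNA fragments resolved by capillary electrophoresis. Setup: HepG2 transfected with MRTUs reporting endogenous transcription-factor activity, dosed 24 h. Gain or loss of signal fitted bidirectionally against DMSO control.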

[17] = ATG_TA_CIS: Attagene CIS-FACTORIAL HepG2 Assay for human TA Basal Promoter (AID 2282964); conditions: HepG2 Attagene CIS-factorial TA basal promoter reporter; actives raise or lower the signal
In short: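 Steps: transfect HepG2 with MRTUs; dose 24 h; isolate RNA, DNase-treat, reverse-transcribe; PCR and FAM-label reporter cDNA; digest with HpaI 2h at 37 C; run capillary electrophoresis. Activity fitted both directions against DMSO.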

[18] = ATG_TCF_b_cat_CIS: Attagene CIS-FACTORIAL HepG2 Assay for human T-Cell-Factor with beta-catenin (TCF/b-cat) (AID 2282965); conditions: HepG2 TCF/beta-catenin cis-reporter transcription, actives raise or lower the signal
In short: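 HepG2, transient MRTU transfection, cis-element-driven reporters (endogenous TFs). 24 h compound exposure. Readout: reporter mRNA by RT-PCR + 6-FAM primer extension, HpaI digest, capillary electrophoresis. Gain/loss fit vs DMSO baseline.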

[19] = ATG_GRE_CIS: Attagene CIS-FACTORIAL HepG2 Assay for human Glucocorticoid Response Elements (GRE) (AID 2282947); conditions: HepG2 GRE cis-reporter, Attagene multiplex mRNA; actives raise or lower the signal
In short: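 Read-out: fluorescent reporter-transcript fragments separated by capillary electrophoresis after RT-PCR. Transiently transfected HepG2 cells carrying cis-element-driven reporter units were dosed for 24 h; gain or loss of signal fitted against DMSO control.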

Row | SMILES | outcome [1] | outcome [2] | outcome [3] | outcome [4] | outcome [5] | outcome [6] | outcome [7] | outcome [8] | outcome [9] | outcome [10] | outcome [11] | outcome [12] | outcome [13] | outcome [14] | outcome [15] | outcome [16] | outcome [17] | outcome [18] | outcome [19] | AC50 [10]
1 | COC=O | inactive | inactive | inactive | inactive | inactive | inactive | inactive | inactive | inactive | inactive | inactive | inactive | inactive | inactive | inactive | inactive | inactive | inactive | – | –
2 | Nc1ncn([C@@H]2O[C@H](CO)[C@@H](O)[C@H]2O)c(=O)n1 | – | inactive | inactive | – | inactive | inactive | – | inactive | inactive | inactive | inactive | inactive | inactive | inactive | inactive | inactive | inactive | – | inactive | –
3 | C=CCOCC(O)CCl (centres undefined) | – | inactive | inactive | inactive | inactive | inactive | inactive | – | inactive | – | inactive | inactive | – | inactive | inactive | inactive | inactive | inactive | inactive | 35.5 µM (active)
